Inconclusive results are not listed. The source made the active and inactive calls. Unless noted, the call rests on the fitted dose curve; in most records, active means well fitted curve in the direction sought with a large enough effect; inconclusive means small, poorly fitted or top-dose-only effect, or another doubt; inactive means no such curve, though single readings can be large; an effect the other way counts as inactive or inconclusive.
What was measured:
[1] = molecular target: Lysosomal acid glucosylceramidase (Homo sapiens) (UniProt P04062); test: Glucocerebrosidase-p2 (AID 348; in the data active means potency below about 10 µM; further: potency means the concentration at half of the fitted maximal effect); conditions: purified GBA, blue fluorogenic substrate, 40 min
Summary of the method: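 Compounds titrated from 0.6 nM upwards against 0.2 nM enzyme in pH 5.9 citric acid/KH2PO4, taurocholate, tween-20; blue fluorogenic substrate 80 uM, 40 min room temperature, stopped and read Ex 365/Em 440 for AC50.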

[2] = AP1 Signaling Pathway (AID 357; active means well fitted curve in either direction with a large enough effect, not every such curve was filed as active;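 further: ME-180 reporter cells stimulated with EGF at its EC50 level; on the % scale 0 is the no-effect control and ±100 the full control effect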); conditions: ME-180 AP-1-bla reporter, EGF-induced, beta-lactamase ratio, 5 h; at 7.69 µM (top of the series) unless noted
Summary of the method: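 A ratiometric CCF4 readout (405 nm excitation; 460 and 530 nm emission) quantified AP-1-driven beta-lactamase in ME-180 cells after 5 h with compound and EC50 EGF; AC50 values were derived for activators and inhibitors.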

[3] = molecular target: Cytochrome P450 1A2 (Homo sapiens) (UniProt P05177); test: p450-cyp1a2 (AID 410; calls by dose curve; further: potency means the concentration at half of the fitted maximal effect); conditions: recombinant CYP1A2, luciferin-ME demethylation, luminescence; series mostly up to 57 µM
Summary of the method: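 Human CYP1A2 (20nM) demethylated Luciferin-ME at its Km (100uM) in 100mM KPO4. After 10 min compound preincubation, NADPH regeneration ran the reaction 60 min at room temperature. Luciferin was read by luminescence, normalized to 57 uM furafylline.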

[4] = NFAT Signaling Pathway (AID 444; active means well fitted curve in either direction with a large enough effect, not every such curve was filed as active;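 further: carbachol stimulus at about its EC50 of 1 µM final; on the % scale 0 is the no-effect control and ±100 the full control effect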); conditions: Jurkat NFAT-bla M1, carbachol, beta-lactamase ratio, 5 h; at 7.69 µM (top of the series) unless noted
Summary of the method: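 Jurkat cells carrying an NFAT-driven β-lactamase reporter and co-transfected muscarinic M1 receptor were treated with compound plus carbachol (1 uM final, an EC50 level) for 5 h at 37 °C. CCF4 loading followed for 1 h at RT; 460/530 nm ratio gave %activity.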

[5] = Stat Signaling Pathway (AID 446; active means well fitted curve in either direction with a large enough effect, not every such curve was filed as active;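 further: ME-180 cervical cancer cells given 40 pM IL-6 alongside compound; SIE-controlled beta-lactamase reporter measured as 460/530 nm FRET emission ratio; on the % scale 0 is the no-effect control and ±100 the full control effect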); conditions: ME-180 SIE beta-lactamase reporter, IL-6 stimulated, 5 h; at 7.69 µM (top of the series) unless noted
Summary of the method: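 IL-6/STAT signaling read in ME-180 cells via an SIE beta-lactamase reporter. Stimulus was 40 pM IL-6 (its AC50) for 5 hrs, so both activation and inhibition register.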

[6] = molecular target: Glucocorticoid receptor (Homo sapiens) (UniProt P04150); test: GR-GFP Redistribution (AID 450;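 active means compounds whose dose series gives a full or clear partial fitted curve of increased nuclear translocation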; further: potency means the concentration at half of the fitted maximal effect); conditions: U2OS GR-GFP nuclear translocation, laser cytometry, 2 h
[7] = molecular target: Glucocorticoid receptor (Homo sapiens) (UniProt P04150); test: GR-EFC Redistribution (AID 451; calls by dose curve; further: potency means the concentration at half of the fitted maximal effect); conditions: CHO-K1 GR-EFC translocation, beta-gal luminescence, 2 h
Summary of the method: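 CHO-K1 cells stably expressing nuclear-localized β-gal enzyme acceptor and GR fused C-terminally to the enzyme donor fragment; ligand-driven nuclear translocation restores β-gal by complementation. Compounds titrated up to 46 uM final, 2 h at 37 °C; luminescence read.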

[8] = molecular target: Mitogen-activated protein kinase 10 (Mus musculus) (UniProt Q61831); test: JNK3 AlphaScreen Assay (AID 530; active means well fitted curve in either direction with a large enough effect, not every such curve was filed as active;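 further: kinase came from lysate of stimulated human HepG2 cells; signal reports phosphorylation of biotinylated GST-cJun 1-79 at Ser73 with 10 µM ATP; on the % scale 0 is the no-effect control and ±100 the full control effect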); conditions: JNK3 lysate, c-Jun phosphorylation; series mostly up to 57.1 µM
Summary of the method: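 JNK3 came from HepG2 lysates pre-activated with IL-1beta and TNF-alpha and phosphorylated biotinylated GST-cJun (1-79) at 10 uM ATP, pH 7.6, room temperature. Compounds were titrated. AlphaScreen signal used anti-phospho-cJun (Ser73) antibody.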

[9] = molecular target: 3',5'-cyclic-AMP phosphodiesterase 4B (Homo sapiens) (UniProt Q07343); test: qHTS Assay for Inhibitors of PDE-IV (AID 607; active means well fitted activation curve with a large enough effect in the main read-out, with a control signal flat, not every such curve was filed as active; further: % of control where 0% means no effect); conditions: HEK293 ACTOne CNG channel cells, membrane potential fluorescence; series mostly up to 22.9 µM
Summary of the method: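 Live HEK293 cells with a modified cyclic nucleotide-gated (CNG) channel report intracellular cAMP via membrane-potential dye fluorescence (ex 535/em 590 nm). Endogenous PDE-IV was targeted. Compounds were tested at up to 22.9 uM final; RO 20-1724 100 uM served as control.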

[10] = molecular target: Cytochrome P450 2C9 (Homo sapiens) (UniProt P11712); test: qHTS Assay for Inhibitors and Substrates of Cytochrome P450 2C9 (AID 883); conditions: recombinant CYP2C9, luciferin-H luminescence, 60 min; series mostly up to 57.1 µM; further: on the % scale 0 is the no-effect control and ±100 the full control effect; nearly all actives have a fitted effect of over 60% in size
Summary of the method: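 Human CYP2C9 (10nM) hydroxylated Luciferin-H (100uM, at its KM) to luciferin in 25mM KPO4. Compound was preincubated 10 min at 37C, then NADPH regeneration started a 60 min reaction at 37C. Luminescence was read after detection reagent, normalized to 57uM sulphaphenazole.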

[11] = qHTS Assay for Lipid Storage Modulators (AID 1519; calls by dose curve; further: potency means the concentration at half of the fitted maximal effect); conditions: Drosophila S3 cells, BODIPY lipid droplet/cell ratio, laser cytometry, cells loaded with oleic acid; for activity change, negative = inhibition: at 57.5 µM (top of the series)
Summary of the method: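 Cells seeded at 5,000 per well were treated with compounds over a concentration series and loaded with oleic acid (400 uM, as added). Lipid droplet fluorescence (488 nm excitation, 500-530 nm channel) was read by laser-scanning cytometry and normalized to 20 uM Triacsin C.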

[12] = molecular target: Dual specificity protein kinase CLK4 (Homo sapiens) (UniProt Q9HAZ1); test: qHTS Assay for Inhibitors of CDC-like Kinase 4 (Kinase-Glo Assay) (AID 1770); conditions: recombinant Clk4, Kinase-Glo ATP depletion luminescence; series mostly up to 66.7 µM; further: on the % scale 0 is the no-effect control and ±100 the full control effect; nearly all actives have a fitted effect of over 65% in size
Summary of the method: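 Inhibition was judged from remaining ATP, measured by Ultra-Glo luciferase bioluminescence after Clk4 (25 nM) had acted on RS peptide at 1 uM ATP for 4.5 hours, room temperature.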

[13] = molecular target: Dual specificity protein kinase CLK4 (Homo sapiens) (UniProt Q9HAZ1); test: qHTS Assay for Inhibitors of CDC-like Kinase 4 (ADP-FP Assay) (AID 1795); conditions: Transcreener ADP fluorescence polarization; series mostly up to 50 µM;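 further: recombinant human CLK4 phosphorylating RS repeat peptide at 1 µM ATP; on the % scale 0 is the no-effect control and ±100 the full control effect; nearly all actives have a fitted effect of over 60% in size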
Summary of the method: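 Inhibition of ADP formation by 6.25 nM Clk4 is measured using 1 uM ATP and 100 uM RS repeat peptide over one hour. Produced ADP displaces a fluorescent tracer from antibody, lowering polarization.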

[14] = molecular target: Ubiquitin carboxyl-terminal hydrolase 1 (Homo sapiens) (UniProt O94782); test: Inhibitors of USP1/UAF1: Pilot qHTS (AID 504865); conditions: purified USP1/UAF1, Ub-rhodamine cleavage fluorescence; series mostly up to 54.9 µM;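 further: rhodamine fluorescence freed from ubiquitin-rhodamine substrate followed over time; top concentration of the series differs between compounds; on the % scale 0 is the no-effect control and ±100 the full control effect; nearly all actives have a fitted effect of over 35% in size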
Summary of the method: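 Kinetic fluorescence assay: 1nM USP1/UAF1, 15 min compound preincubation, then 150nM Ub-Rho; 480/540 nm.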

[15] = Primary qHTS for small molecule stabilizers of the endoplasmic reticulum resident proteome: Secreted ER Calcium Modulated Protein (SERCaMP) assay (AID 1508630); conditions: SH-SY5Y GLuc-SERCaMP (Gaussia luciferase released on ER calcium loss) secretion, thapsigargin, luminescence; series mostly up to 38.4 µM; further: on the % scale 0 is the no-effect control and ±100 the full control effect
Summary of the method: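 GLuc-SERCaMP-expressing SH-SY5Y cells, pretreated 16 h with compound, are challenged with thapsigargin to empty ER calcium stores; after 4 h, coelenterazine is added directly to the medium and luminescence is imaged.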

[16] = molecular target: Cytochrome P450 3A4 (Homo sapiens) (UniProt P08684); test: qHTS Assay for Inhibitors and Substrates of Cytochrome P450 3A4 (AID 884); conditions: recombinant CYP3A4, Luciferin-PPXE luminescence; series mostly up to 57.1 µM; further: nearly all actives have a fitted effect of over 50% in size; further: potency means the concentration at half of the fitted maximal effect
Summary of the method: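 20 nM human CYP3A4 with 25 uM Luciferin-PPXE (at KM) in 200 mM KPO4, preincubated 10 min with compound; NADPH regeneration started a 60 min RT reaction. Luciferin detected by luminescence, normalized to 57 uM ketoconazole as full inhibition.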

[17] = molecular target: Cytochrome P450 3A4 (Homo sapiens) (UniProt P08684); test: qHTS Assay for Activators of Cytochrome P450 3A4 (AID 885); conditions: recombinant CYP3A4, Luciferin-PPXE luminescence, 60 min; series mostly up to 57.1 µM; further: nearly all actives have a fitted effect of over 65% in size; further: potency means the concentration at half of the fitted maximal effect
Summary of the method: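 Quantitative HTS format: compounds preincubated with 20nM human CYP3A4 and Luciferin-PPXE substrate at KM, reaction started by NADPH regeneration, stopped after 60 min, luciferase luminescence read 20 min later.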

[18] = qHTS Assay for Identification of Small Molecule Agonists for Hypoxia Response Element Signaling Pathway (AID 914; active means well fitted activation curve with a large enough effect in the signal ratio, with a control signal flat, not every such curve was filed as active; the % refers to the signal ratio; further: % of control where 0% means no effect); conditions: ME-180 (cervical carcinoma) HRE-bla reporter, beta-lactamase ratio, CoCl2, 17 h; activation: stronger effect = higher value
Summary of the method: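 HRE-bla ME-180 assay for agonist-like enhancement of an EC50 CoCl2 stimulus: 17 h at 37 degrees Celsius, CCF4 for 2.5 h, ratiometric 460/530 nm signal converted to %Activity and fitted to AC50.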

[19] = measured here: cell count channel max response
[20] = measured here: lipid channel max response

Chain of Dual specificity protein kinase CLK4 (Homo sapiens) (Q9HAZ1 whole entry, looked up): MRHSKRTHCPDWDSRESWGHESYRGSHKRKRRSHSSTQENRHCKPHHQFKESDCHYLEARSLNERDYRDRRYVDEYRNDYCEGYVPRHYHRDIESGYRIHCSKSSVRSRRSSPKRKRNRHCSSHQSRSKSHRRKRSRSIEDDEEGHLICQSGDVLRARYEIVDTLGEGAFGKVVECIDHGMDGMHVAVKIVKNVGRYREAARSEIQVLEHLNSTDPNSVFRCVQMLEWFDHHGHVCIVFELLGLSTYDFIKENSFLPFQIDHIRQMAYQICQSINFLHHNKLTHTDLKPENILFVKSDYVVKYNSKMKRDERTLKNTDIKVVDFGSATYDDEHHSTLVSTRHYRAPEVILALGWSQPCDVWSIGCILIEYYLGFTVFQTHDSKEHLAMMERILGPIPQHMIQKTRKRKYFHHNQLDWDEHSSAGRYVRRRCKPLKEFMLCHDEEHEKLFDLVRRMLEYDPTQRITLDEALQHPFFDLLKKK
Chain of 3',5'-cyclic-AMP phosphodiesterase 4B (Homo sapiens) (Q07343 whole entry, looked up): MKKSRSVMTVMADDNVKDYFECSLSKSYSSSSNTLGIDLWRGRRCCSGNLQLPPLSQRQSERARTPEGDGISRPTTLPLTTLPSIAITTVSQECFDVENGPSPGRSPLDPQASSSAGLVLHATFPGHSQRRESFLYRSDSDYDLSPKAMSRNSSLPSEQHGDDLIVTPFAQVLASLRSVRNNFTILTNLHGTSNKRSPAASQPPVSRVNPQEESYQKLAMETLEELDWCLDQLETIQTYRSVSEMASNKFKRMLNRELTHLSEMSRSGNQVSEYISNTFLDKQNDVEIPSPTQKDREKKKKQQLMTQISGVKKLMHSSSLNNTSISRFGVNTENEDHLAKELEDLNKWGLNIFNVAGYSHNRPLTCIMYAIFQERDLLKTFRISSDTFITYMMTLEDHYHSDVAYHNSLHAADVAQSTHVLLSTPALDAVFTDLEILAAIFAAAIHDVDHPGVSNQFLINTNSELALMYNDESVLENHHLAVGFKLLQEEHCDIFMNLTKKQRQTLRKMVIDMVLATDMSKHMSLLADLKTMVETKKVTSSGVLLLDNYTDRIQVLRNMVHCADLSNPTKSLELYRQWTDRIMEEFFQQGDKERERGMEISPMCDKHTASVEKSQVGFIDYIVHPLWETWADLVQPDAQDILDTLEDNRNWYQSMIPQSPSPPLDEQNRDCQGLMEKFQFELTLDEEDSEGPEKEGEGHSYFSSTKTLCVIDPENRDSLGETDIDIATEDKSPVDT
Chain of Cytochrome P450 1A2 (Homo sapiens) (P05177 whole entry, looked up): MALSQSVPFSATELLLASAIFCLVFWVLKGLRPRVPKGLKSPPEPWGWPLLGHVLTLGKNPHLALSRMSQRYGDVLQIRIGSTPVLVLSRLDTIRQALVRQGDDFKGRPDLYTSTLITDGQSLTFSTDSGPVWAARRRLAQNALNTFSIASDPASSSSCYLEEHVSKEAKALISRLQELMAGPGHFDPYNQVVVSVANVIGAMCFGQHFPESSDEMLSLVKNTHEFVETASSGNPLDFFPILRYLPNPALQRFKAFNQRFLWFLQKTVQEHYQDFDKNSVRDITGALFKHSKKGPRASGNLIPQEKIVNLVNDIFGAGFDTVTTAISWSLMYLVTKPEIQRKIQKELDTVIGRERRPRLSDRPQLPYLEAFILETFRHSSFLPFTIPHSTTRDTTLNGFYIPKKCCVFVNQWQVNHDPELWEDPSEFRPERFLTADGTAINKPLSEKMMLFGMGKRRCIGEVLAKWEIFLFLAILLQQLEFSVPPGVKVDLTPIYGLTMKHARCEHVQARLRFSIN
Chain of Cytochrome P450 3A4 (Homo sapiens) (P08684 whole entry, looked up): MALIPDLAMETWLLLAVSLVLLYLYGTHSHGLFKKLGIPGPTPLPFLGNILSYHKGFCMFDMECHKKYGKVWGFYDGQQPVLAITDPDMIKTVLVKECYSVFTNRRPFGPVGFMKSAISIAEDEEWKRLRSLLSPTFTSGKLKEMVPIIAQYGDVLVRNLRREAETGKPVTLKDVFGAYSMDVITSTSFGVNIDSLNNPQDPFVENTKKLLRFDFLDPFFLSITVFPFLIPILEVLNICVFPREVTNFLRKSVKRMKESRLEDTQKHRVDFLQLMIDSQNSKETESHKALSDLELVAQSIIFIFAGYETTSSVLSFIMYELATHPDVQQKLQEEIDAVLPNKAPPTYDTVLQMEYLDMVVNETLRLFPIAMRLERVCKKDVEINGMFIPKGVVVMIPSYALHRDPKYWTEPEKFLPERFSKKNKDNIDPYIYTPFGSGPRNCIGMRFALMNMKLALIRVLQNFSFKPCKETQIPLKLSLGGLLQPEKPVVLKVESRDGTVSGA
Chain of Lysosomal acid glucosylceramidase (Homo sapiens) (P04062 whole entry, looked up): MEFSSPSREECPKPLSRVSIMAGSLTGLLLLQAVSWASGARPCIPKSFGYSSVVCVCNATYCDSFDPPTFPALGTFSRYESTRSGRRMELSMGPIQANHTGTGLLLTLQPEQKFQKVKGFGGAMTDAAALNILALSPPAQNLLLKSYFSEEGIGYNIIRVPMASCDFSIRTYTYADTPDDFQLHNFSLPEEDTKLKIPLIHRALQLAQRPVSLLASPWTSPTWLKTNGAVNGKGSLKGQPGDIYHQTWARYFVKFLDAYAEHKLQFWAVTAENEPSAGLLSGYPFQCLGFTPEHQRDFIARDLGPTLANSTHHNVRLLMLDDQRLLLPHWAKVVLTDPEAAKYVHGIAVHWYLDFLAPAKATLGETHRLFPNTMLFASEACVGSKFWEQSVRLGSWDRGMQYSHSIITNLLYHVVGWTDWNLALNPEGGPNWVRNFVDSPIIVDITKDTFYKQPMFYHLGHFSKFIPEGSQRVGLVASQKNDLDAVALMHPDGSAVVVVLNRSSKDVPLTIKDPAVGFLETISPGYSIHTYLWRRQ
Chain of Ubiquitin carboxyl-terminal hydrolase 1 (Homo sapiens) (O94782 whole entry, looked up): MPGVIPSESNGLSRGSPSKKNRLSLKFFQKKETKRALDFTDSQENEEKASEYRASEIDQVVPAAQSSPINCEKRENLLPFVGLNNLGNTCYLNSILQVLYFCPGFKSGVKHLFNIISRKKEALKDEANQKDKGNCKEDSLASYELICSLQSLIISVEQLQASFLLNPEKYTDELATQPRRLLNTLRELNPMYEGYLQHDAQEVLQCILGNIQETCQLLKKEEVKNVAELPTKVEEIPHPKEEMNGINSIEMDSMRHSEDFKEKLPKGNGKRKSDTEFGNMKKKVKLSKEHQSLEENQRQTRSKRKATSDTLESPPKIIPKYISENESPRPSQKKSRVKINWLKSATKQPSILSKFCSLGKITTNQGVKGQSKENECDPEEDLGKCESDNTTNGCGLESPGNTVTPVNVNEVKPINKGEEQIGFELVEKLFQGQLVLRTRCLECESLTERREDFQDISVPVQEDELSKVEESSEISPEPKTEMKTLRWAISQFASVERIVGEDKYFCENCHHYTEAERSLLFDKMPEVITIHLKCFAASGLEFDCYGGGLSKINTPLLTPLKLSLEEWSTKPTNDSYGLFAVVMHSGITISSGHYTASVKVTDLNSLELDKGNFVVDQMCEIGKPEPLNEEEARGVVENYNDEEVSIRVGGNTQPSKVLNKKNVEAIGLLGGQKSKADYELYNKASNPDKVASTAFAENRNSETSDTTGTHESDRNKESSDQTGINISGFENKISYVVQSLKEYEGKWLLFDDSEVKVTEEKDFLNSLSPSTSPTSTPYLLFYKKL
Chain of Glucocorticoid receptor (Homo sapiens) (P04150 whole entry, looked up, the tested form may be a part): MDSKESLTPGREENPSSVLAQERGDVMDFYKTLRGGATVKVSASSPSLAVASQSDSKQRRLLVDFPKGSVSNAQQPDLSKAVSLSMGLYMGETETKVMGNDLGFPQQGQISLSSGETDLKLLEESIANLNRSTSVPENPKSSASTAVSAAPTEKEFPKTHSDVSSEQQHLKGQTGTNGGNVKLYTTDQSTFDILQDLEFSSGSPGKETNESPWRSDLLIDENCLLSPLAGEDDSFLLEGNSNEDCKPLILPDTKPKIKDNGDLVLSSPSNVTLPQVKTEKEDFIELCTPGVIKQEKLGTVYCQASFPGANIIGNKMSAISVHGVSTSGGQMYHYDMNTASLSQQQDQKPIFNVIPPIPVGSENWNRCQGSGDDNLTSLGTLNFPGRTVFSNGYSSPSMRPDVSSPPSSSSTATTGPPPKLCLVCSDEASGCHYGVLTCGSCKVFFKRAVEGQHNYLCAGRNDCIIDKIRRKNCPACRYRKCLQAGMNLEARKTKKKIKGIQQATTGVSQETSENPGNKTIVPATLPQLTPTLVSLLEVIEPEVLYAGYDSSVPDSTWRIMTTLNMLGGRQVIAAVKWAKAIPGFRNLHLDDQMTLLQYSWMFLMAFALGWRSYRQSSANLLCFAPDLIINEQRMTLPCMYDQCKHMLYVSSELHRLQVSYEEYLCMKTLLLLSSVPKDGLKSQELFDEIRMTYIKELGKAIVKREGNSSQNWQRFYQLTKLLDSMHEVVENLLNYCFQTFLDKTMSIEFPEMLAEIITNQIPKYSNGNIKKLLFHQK
Chain of Cytochrome P450 2C9 (Homo sapiens) (P11712 whole entry, looked up): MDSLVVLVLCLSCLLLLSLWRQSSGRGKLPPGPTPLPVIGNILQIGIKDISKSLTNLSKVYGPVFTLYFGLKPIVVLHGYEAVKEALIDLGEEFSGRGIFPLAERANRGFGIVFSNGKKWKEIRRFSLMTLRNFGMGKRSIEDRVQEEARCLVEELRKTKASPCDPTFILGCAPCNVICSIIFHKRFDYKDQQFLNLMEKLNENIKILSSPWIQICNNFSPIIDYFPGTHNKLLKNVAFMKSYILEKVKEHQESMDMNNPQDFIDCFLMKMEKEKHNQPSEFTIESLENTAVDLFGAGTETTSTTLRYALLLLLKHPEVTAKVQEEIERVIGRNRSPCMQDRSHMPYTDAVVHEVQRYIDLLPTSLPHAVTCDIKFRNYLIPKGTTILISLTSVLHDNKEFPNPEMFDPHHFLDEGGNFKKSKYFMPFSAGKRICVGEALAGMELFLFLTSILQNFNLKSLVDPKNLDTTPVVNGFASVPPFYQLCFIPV

Cc1noc(C)c1-c1cc(N2CCN(C)CC2)ncn1
26.7%: max response [11, 20]
22.8%: max response [11, 19]
active: Potency [3] 10 µM
inactive: Potency [1] > 11.4 µM | activity change, negative = inhibition [2] 4.49% | activity change, negative = inhibition [4] -0.822% | activity, negative = inhibition [5] 7.9% | Potency [6] > 46 µM | Potency [7] > 46 µM | outcome [8] | Potency [9] | activity change, negative = inhibition [10] 31% [at 2.29 µM] | activity change, negative = inhibition [11] 3.89% | Potency [12] | Potency [13] | Potency [14] | Potency [15]

COc1ccc(-n2c(=O)c(-c3cccs3)nc3cnc(OC)nc32)cc1
12.4%: max response [11, 19]
13.8%: max response [11, 20]
active: Potency [16] 7.94 µM
inactive: Potency [1] > 11.4 µM | activity change, negative = inhibition [2] -22.9% | activity change, negative = inhibition [4] -2.37% | activity, negative = inhibition [5] -2.82% | Potency [6] > 9.22 µM | Potency [7] > 46 µM | outcome [8] | Potency [17] | activity change, negative = inhibition [11] 3.59% | Potency [12] | Potency [13] | Potency [14] | Potency [15]

COc1ccc(Oc2ncc3nc(-c4ccc(Cl)cc4)c(=O)n(C[C@H]4CCCO4)c3n2)cc1
-85.4%: max response [11, 20]
inactive: Potency [1] > 11.4 µM | activity change, negative = inhibition [2] -19.3% | activity change, negative = inhibition [4] -18.6% | Potency [6] > 9.22 µM | Potency [7] > 46 µM | outcome [8] | Potency [9] | Potency [12] | Potency [13] | Potency [15]
active: Potency [11] 28.2 µM
-25.3%: max response [11, 19]

CNc1cc(-c2ccccc2C(F)(F)F)ncn1
active: Potency [3] 15.8 µM | Potency [17] 15.8 µM
21.4%: max response [11, 19]
inactive: Potency [1] > 11.4 µM | activity change, negative = inhibition [2] 4.62% | activity change, negative = inhibition [4] 1.13% | activity, negative = inhibition [5] 7.97% | Potency [6] > 46 µM | Potency [7] > 46 µM | outcome [8] | Potency [9] | Potency [16] | activation [18] 17.1% | activity change, negative = inhibition [11] 1.87% | Potency [12] | Potency [13] | Potency [14] | Potency [15]
21.2%: max response [11, 20]

CC(=O)NCCNc1ncncc1-c1ccccc1C
17.2%: max response [11, 19]
23%: max response [11, 20]
active: Potency [3] 25.1 µM | Potency [16] 2.51 µM
inactive: Potency [1] > 11.4 µM | activity change, negative = inhibition [2] 10.6% | activity change, negative = inhibition [4] 5.27% | activity, negative = inhibition [5] 8.22% | Potency [6] > 46 µM | Potency [7] > 46 µM | outcome [8] | Potency [9] | activity change, negative = inhibition [10] 19.5% [at 2.29 µM] | Potency [17] | activity change, negative = inhibition [11] 6.81% | Potency [12] | Potency [13] | Potency [14] | Potency [15]
